Measurements published in PubChem BioAssay (NCI).
This is part of a sample that, as a whole, favours compounds with a hit. Of some 79,000 tested, about 15% had one in any assay. A number with no mark means an inactive call. Activity calls are given as the source filed them. Cut-off read from the data, not from the text of the source: active = growth inhibition above about 70%; inactive = the rest.

Assay: NCI Yeast Anticancer Drug Screen. Data for the mgt1 strain (AID 153)
Settings: S. cerevisiae mgt1 mutant growth inhibition, hits give high values
Method: Growth inhibition of yeast strains with defined genetic alterations is measured as a screen for potential anti-cancer activity. Selected strains with alterations in DNA damage repair or cell cycle control were exposed to compounds and growth inhibition was measured relative to vehicle treated controls. The strain used in this assay is mgt1

Compound	growth inhibition (at 1.2 µM)	growth inhibition (at 3.7 µM)	growth inhibition (at 11.0 µM)	growth inhibition (at 33.0 µM)	growth inhibition (at 100.0 µM)
CC(=O)CCC1=C(C)C(=O)C(=O)C(C)=C1O	-17%	0%	4%	8%	80% (active)
Cc1ccccc1NC(=O)c1c(C)oc2c1C(=O)c1ccccc1C2=O	-40%	-35%	-21%	57%	93% (active)
COc1ccccc1/C=C\C(=O)C1COCN1 (stereo not given)	-1%	-2%	-2%	53%	99% (active)
CCN(CC)CC(=O)c1ccc2cc(Cl)c3ccccc3c2c1	0%	13%	99% (active)	99% (active)	99% (active)
O=C1C(=C2CCCC2)CCC1CN1CCCCC1 (stereo not given)	-10%	5%	13%	54%	95% (active)
CC1=NN(C(=O)CC(=O)NC(=O)/C=C\c2ccccc2)C(=O)C1N=Nc1ccc([N+](=O)[O-])cc1 (stereo not given)	1%	9%	32%	51%	55%
O=C1c2cccc3cccc(c23)C(=O)N1CCNCCN1C(=O)c2cccc3cccc(c23)C1=O	-3%	0%	-1%	1%	2%
NC(=S)N/N=C1\c2ccccc2CCC1CCC1(O)CCc2ccccc2C1=O (stereo not given)	21%	18%	48%	82% (active)	84% (active)
